Test results published in PubChem BioAssay AID463173 (ICCB-Longwood Screening Facility, Harvard Medical School, 2010).
The whole screen tested about 52,000 compounds, of which about 1,700 (3.3%) were called active. The entries come from a sample that favours actives as a whole. Values without a mark were called inactive. Rule as the data show it: active = survival mostly below about 52% (no sharp cut-off); inactive = mostly above about 56%.

The compounds below were run on Wild type (assay: growth inhibition of S. aureus wild type versus tarO mutant, primary screen, teichoic acid synthesis inhibitors, RN4220, OD600 (AID 463173)). Conditions: S. aureus RN4220 wild type/DeltatarO growth, OD600, 18 h, stronger effect = lower value, screened at 18.75 µg/mL (by protocol).
Compound CCOC(=O)c1c(C)sc(-c2c(-c3ccc(OC)c(F)c3)[nH]c3[nH]c(=O)[nH]c(=O)c23)c1O has a survival of 111%.
Work on Cc1ccc(S(=O)(=O)N2CCC(C(=O)NCc3ccccc3Cl)CC2)cc1 yielded a survival of 64%.
In the case of Cc1ccc(S(=O)(=O)c2nc(-c3cccc(C)c3)oc2N2CCCCC2)cc1, the survival is reported as 2% (active).
CCOc1ccc(-c2nnc(Nc3ccc(S(N)(=O)=O)cc3)c3ccccc23)cc1 showed a survival of 88%.
With Cc1ccc(N(Cc2cccs2)C(=O)c2ccccc2[N+](=O)[O-])cc1 the survival was 82%.
Cc1cccc(CCn2c(=O)c3ccccc3n(Cc3ccccc3C)c2=O)c1 was tested, and the survival was 59%.
Work on COc1cccc(CNC(=O)CCCN2C(=O)CSc3c2c(C)nn3-c2ccccc2)c1 yielded a survival of 89%.
In the case of Cc1ccc(CCNC(=O)C2COc3ccccc3C2)cc1 (configuration not stated), the survival is reported as 88%.
In the case of Cc1cccc(C)c1NC(=O)c1ccc2c(c1)nnn2C1CCCC1, the survival is reported as -6% (active).
For Cc1ccc(-c2c(CN3CCN(c4cccc(C)c4)C(C)C3)csc2C)cc1 (configuration not stated), the survival was 90%.
Work on COC(=O)c1ccc(NC(=O)CSc2cn(CC(=O)N3CCCCC3)c3ccccc23)cc1 yielded a survival of 89%.
O=C(NCc1ccccc1)c1nc(S(=O)(=O)Cc2ccccc2)ncc1Cl showed a survival of 42%.
For CCOc1cccc(CC(=O)N2CCc3c([nH]c4ccccc34)C2c2ccc(C)cc2)c1OCC (configuration not stated), the survival was 83%.
With Cc1ccc(C(=O)Nc2c(C(=O)NC(C)(C)C)oc3ccccc23)cc1 the survival was 0% (active).
Cc1ccc(C2C=C(c3ccc(Cl)cc3)Nc3nc(NS(=O)(=O)c4ccccc4)nn32)cc1 (configuration not stated) showed a survival of 75%.
With CCOC(=O)c1cnc2ccc(OC)cc2c1NCCc1ccccc1 the survival was 0% (active).
In the case of Cc1nc2nc(C)c(NS(=O)(=O)c3ccc(F)cc3)c(=O)n2[nH]1, the survival is reported as 81%.
With Cc1sc(-n2cccc2)c(C(C)NC(=O)Nc2cccc(C(F)(F)F)c2)c1C (configuration not stated) the survival was 6% (active).
Compound O=C(Nc1ccc(Cl)cc1)C1CCN(S(=O)(=O)c2ccc(Br)s2)CC1 has a survival of 60%.
In the case of CCCNC(=O)c1cc2n(n1)CCCN(Cc1ccc(C)cc1)C2=O, the survival is reported as 129%.
COc1ccc(-c2noc(CSc3nc4ccc(C)cc4[nH]3)n2)cc1 gave a survival of 47%.
CCCSCCCNC(=O)c1cc2n(n1)CCCN(Cc1ccc(C)cc1)C2=O was tested, and the survival was 113%.
In the case of COC(=O)c1sc(-c2ccccc2)cc1NC(=O)Nc1ccc(F)cc1, the survival is reported as 13% (active).
CCN(c1ccccc1)S(=O)(=O)c1ccc(NC(=O)c2nc(SC(C)C)ncc2Cl)cc1 was tested, and the survival was 81%.
COc1cccc(CNS(=O)(=O)c2cnc(N)nc2)c1 was tested, and the survival was 57%.
Compound CCCNC(=O)Cn1nc(-c2ccc(F)cc2)c2cnc3ccc(F)cc3c21 has a survival of 82%.
O=C(NCCS(=O)(=O)N1CCN(c2ccc(F)cc2)CC1)c1cccc(C(F)(F)F)c1 was tested, and the survival was 72%.
CCCCNC(=O)C(CC)Sc1nc2ccccc2c(=O)n1CCc1ccc(OC)c(OC)c1 (configuration not stated) showed a survival of 127%.
CCOc1ccc(S(=O)(=O)N(C(C)=O)c2ccc3oc(C)c(C(=O)OC)c3c2)cc1 showed a survival of 130%.
COc1cc(OC)c(NC(=O)c2c(C)oc3ncn(C)c(=O)c23)cc1Cl showed a survival of 88%.
Compound COc1ccc(N2CCN(C(=O)CSc3n[nH]c(-c4ccccc4)n3)CC2)cc1 has a survival of 72%.
Cc1ccc(Cn2c(=O)n(-c3ccc(C)c(C)c3)c(=O)c3c(C)c(C)sc32)cc1 was tested, and the survival was 46% (active).
With COc1ccc(-c2noc(CCC(=O)N(C)c3ccccc3C)n2)cc1 the survival was 71%.
CCNC(=O)c1cnc2c(-c3ccccc3)c(C)nn2c1C was tested, and the survival was 0% (active).
Compound Cc1cccc(-c2nc(SCC(=O)NCC3CCCO3)c3c(=O)n(C)c(=O)n(C)c3n2)c1 (configuration not stated) has a survival of 128%.
CCOC(=O)c1cccc(NC(=O)CCn2nc(C)c3c(C)n(-c4ccccc4)nc3c2=O)c1 was tested, and the survival was 73%.
For Cc1ccc(N2CCN(S(=O)(=O)c3ccc4[nH]c5c(c4c3)CCCCC5)CC2)c(C)c1, the survival was 135%.
In the case of O=C(O)CCc1ccc(-c2cccs2)n1CC(=O)Nc1ccccc1C(F)(F)F, the survival is reported as 105%.
For Cc1ccc(NC(=O)Nc2nnc(N3CCCCC3)s2)c(C)c1, the survival was 97%.
Work on Cc1ccc2[nH]c(CSc3nnc(NC(=O)c4ccc(Cl)cc4)s3)cc(=O)c2c1 yielded a survival of 71%.
In the case of CCOC(=O)c1cc(C(C)(C)C)oc1CN, the survival is reported as 95%.
For COC(=O)c1cccc(S(=O)(=O)N2CCC(NC(=O)Nc3cccc(F)c3)CC2)c1, the survival was 110%.
In the case of O=C(CCS(=O)(=O)c1cc2c(cc1Cl)NC(=O)CO2)NCc1ccccc1Cl, the survival is reported as 88%.
For CN(C(=O)c1c[nH]c2ccc(S(=O)(=O)Nc3cccc(C(F)(F)F)c3)cc2c1=O)C1CCCCC1, the survival was 71%.
CCOC(=O)c1c(NC(=O)COc2ccc(C(C)(C)C)cc2)sc2c1CCCC2 was tested, and the survival was 69%.
Work on Clc1ccc(N2CCN(c3ncnc4c3nc3n4CCCC3)CC2)cc1 yielded a survival of 73%.
For COc1ccccc1NC(=O)Cn1nnc(C(=O)Nc2ccccc2Br)c1N, the survival was 85%.
For CC(C)CC(=O)Nc1c(C(=O)N2CCN(c3ccccc3)CC2)oc2ccccc12, the survival was 96%.
Compound COc1ccc(NC(=O)NCCc2c(C)nn(C)c2C)c(OC)c1 has a survival of 57%.
COc1cccc(NC(=O)Cn2cc(C(=O)C3CCCCC3)c3ccccc32)c1 gave a survival of 73%.
With CC1CCN(C(=O)CS(=O)(=O)Cc2ccccc2)CC1 the survival was 102%.
With Cc1ccccc1CN1CCCN(CC(=O)Nc2c(C)cccc2C)S1(=O)=O the survival was 66%.
CC1CCN(CCCNC(=O)c2cc(Sc3ccc(F)cc3)nc3ccccc23)CC1 gave a survival of 74%.
Work on Cc1cccc(N2CCN(C(=O)c3noc4c3COc3ccc(C)cc3-4)CC2C)c1 (configuration not stated) yielded a survival of 80%.
With Cc1cc2ncn(CCC(=O)Nc3ccccc3F)c2cc1C the survival was 105%.
With O=C(NCC1COc2ccccc2O1)c1cn(Cc2ccc(F)cc2)nn1 (configuration not stated) the survival was 107%.
Compound Cc1cccc(C(=O)NCc2nc3ccccc3n2Cc2ccccc2Cl)c1 has a survival of 107%.
In the case of CCOC(=O)c1cc(-c2ccccc2)n(-c2cccc(C(=O)Nc3cccc(SC)c3)c2)c1C, the survival is reported as 0% (active).
CCOc1ccc(NC(=O)N(Cc2c[nH]c3ccccc23)C2CCCCC2)cc1 showed a survival of 79%.
COC(=O)c1ccc(NC(=O)CN2CCCN(Cc3ccc(Cl)cc3)S2(=O)=O)cc1 gave a survival of 110%.
In the case of CCc1nnc(SCc2cccc(Cl)c2)c2cc3sccc3n12, the survival is reported as 2% (active).
CC1CCCCN1CC(=O)N1CCCc2c1c(=O)oc1ccc(OCc3ccccc3)cc21 (configuration not stated) gave a survival of 43%.
In the case of CCCCc1ccc(Nc2ncnc3c2cnn3-c2ccc(C)cc2)cc1, the survival is reported as -1% (active).
CN1CCc2c(sc(NC(=O)CSc3ccccc3)c2-c2nc3ccccc3s2)C1 gave a survival of 80%.
With COc1ccc(CC(=O)NCc2ccc3c(c2)CCN3C(=O)c2cccc(C)c2)cc1 the survival was -6% (active).
For CCCCSc1nc(-c2ccc(OC)cc2)ccc1C#N, the survival was 28%.
For CCCCNc1nc2ccccc2c2nc(-c3ccccc3)nn12, the survival was -1% (active).
Compound Cc1cc(OCC(=O)NCC2(N3CCN(C)CC3)CCCCC2)cc(C)c1Cl has a survival of 80%.
Compound COc1ccc(CCN(Cc2nc3ccccc3c(=O)[nH]2)C(=O)c2ccco2)cc1 has a survival of 81%.
Compound Fc1ccc(CNc2cc(-c3ccccc3)nc3nncn23)cc1 has a survival of 29%.
In the case of FC(F)(F)c1cccc(N2CCN(c3nc4ccccc4n4cnnc34)CC2)c1, the survival is reported as 2% (active).
For COC(=O)c1ccc(NC(=O)CCn2cccn2)cc1, the survival was 88%.
For O=C(/C=C\c1ccco1)Oc1cccc2cccnc12, the survival was 1% (active).
CCCOc1cccc(NC(=O)c2c(-c3ccccc3Cl)noc2C)c1 showed a survival of 71%.
In the case of CCCCSc1nnc2c(n1)OC(c1ccc(C)s1)Nc1ccccc1-2 (configuration not stated), the survival is reported as 56%.
COc1cc(-c2nc(Cn3nnc(C(=O)Nc4cc(C)cc(C)c4)c3C)c(C)o2)cc(OC)c1OC was tested, and the survival was 70%.
CC(C)(Oc1ccc(Cl)cc1)C(=O)Nc1ccc(-c2nc3ncccc3o2)cc1 was tested, and the survival was 74%.
Compound CC(=O)Nc1cccc(NC(=O)c2c(-c3ccccc3)c(-c3ccccc3)nn(C)c2=O)c1 has a survival of 85%.
CCCCSc1nnc2c(n1)OC(c1ccc(Br)s1)Nc1ccccc1-2 (configuration not stated) was tested, and the survival was 9% (active).
In the case of Cc1ccccc1-c1nnc(NC(=O)CC(C)C)s1, the survival is reported as 116%.
CC(C)c1ccc(C2c3c(-c4ccccc4O)n[nH]c3C(=O)N2CCc2ccccc2)cc1 (configuration not stated) gave a survival of 64%.
For O=C(NCc1ccc(Cl)cc1)c1ccc2oc(=O)n(Cc3ccccc3)c2c1, the survival was 129%.
Cc1cc(C(=O)N2CCN(c3cc(Cl)ccc3C)CC2)c2c(C)nn(-c3ccccc3)c2n1 gave a survival of 136%.
With Cc1ccccc1NS(=O)(=O)c1ccc2[nH]cc(C(=O)N3CCCCC3)c(=O)c2c1 the survival was 68%.
COc1cccc(C(=O)N2CC(C)OC(C)C2)c1 (configuration not stated) was tested, and the survival was 107%.
In the case of COc1ccc(CCNC(=O)C(=O)NCC(c2cccs2)S(=O)(=O)c2ccc(F)cc2)cc1 (configuration not stated), the survival is reported as 73%.
For CCCCCN1C(C(=O)c2ccccc2)=C(OC(=O)CC)c2ccccc2S1(=O)=O, the survival was -4% (active).
Cc1ccc2nc(-c3ccc(F)cc3)c(NC(C)(C)CC(C)(C)C)n2c1 was tested, and the survival was 14% (active).
Work on CCOc1ccccc1Nc1ncnc2c1cnn2-c1ccc(C)cc1 yielded a survival of 76%.
CC(C)CNS(=O)(=O)c1ccc(S(=O)(=O)N2CCCN(Cc3ccccc3)C2)cc1 showed a survival of 97%.
In the case of COc1ccc(-c2cc(C(=O)Nc3cccnc3Cl)no2)cc1OC, the survival is reported as 140%.
Compound CCC(CC)C(=O)N1CCN(Cc2ccccc2)CC1 has a survival of 108%.
In the case of O=C(CSc1nc2ccccc2n1CC(=O)Nc1ccc(F)cc1F)Nc1ccc(F)cc1, the survival is reported as 72%.
In the case of COc1ccc(NC(=O)CSC2=Nc3ccccc3C3=NC(CCC(=O)NCc4ccco4)C(=O)N23)cc1 (configuration not stated), the survival is reported as 60%.
In the case of COc1ccc(-c2cc(C(F)(F)F)nc(-n3nc(C(F)(F)F)cc3C)n2)cc1, the survival is reported as 50%.
Compound Cc1cc(C(=O)c2cccs2)c(N)s1 has a survival of 90%.
In the case of Oc1ccccc1-c1nc(/C=C/c2ccccc2Cl)nn1-c1ccccc1, the survival is reported as 2% (active).
